# SF1 inhibitor: blocks the human nuclear receptor SF-1; Q13285; CHO-K1 Gal4-SF-1 LBD luciferase reporter; inhibition, % at 10 µM; hit rate 0.55% among 65,000;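 active = inhibition above the mean inhibition of all tested compounds plus 3 SD, cut at about 48% in these data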;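 also: 0% = SF-1 transfected cells with DMSO and 100% = mock-transfected cells lacking SF-1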
# * = called active by the depositor. The full list was thinned out, with hits kept by preference.
SMILES,SF1 inhibitor
C=C1N2CCC(CC2)C1(O)c1ccccc1C (stereo not drawn),-1
CCOC(=O)C1=C(C)OC(N)=C(C(=O)OCC)C12C(=O)Nc1ccc(Br)cc12 (stereo not drawn),-12
O=C(CN1CCCC1=O)N1CCOCC1,8
COc1cc(CN2CCN(c3cc(C)ccc3C)CC2)ccc1O,67*
Cc1cccc(-n2c(CN3C(=O)c4ccccc4C3=O)nc3ccccc3c2=O)n1,-1
CCn1nc(-c2cccs2)nc2c(=O)n(C)c(=O)nc1-2,96*
Cc1ccc(-n2c(O)c(C=NC3CCCC3)c(=O)[nH]c2=O)c(C)c1,-4
C=CCN1C(=O)CSc2ccc(C(=O)N3CCC4(CC3)OCCO4)cc21,12
O=c1[nH]c(=O)n(CCc2ccc(F)cc2)c(O)c1C=NCCCN1CCOCC1,9
COc1cccc(C2=NOC(C(=O)N3CCC4(CC3)OCCO4)C2)c1 (stereo not drawn),-56

# Screens from PubChem.
